Assay outcomes: PubChem, Broad Institute
Pf Dd2 growth: blocks growth of Plasmodium falciparum Dd2 parasites | AID 1159554 | P. falciparum Dd2 growth, SYBR Green, 72 h; stronger effect = lower value | activity change, % at 10 µM | 2.3% of 94,000 active; in the data active = activity change below about -80%
C diff HTS: inhibitors of Clostridium difficile growth | growth activity, negative = inhibition, % at 16 µg/mL (by protocol) | 0.25% of 86,000 active | Clostridium difficile clinical isolate growth, OD600, 24 h; stronger effect = lower value;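 active = mean growth activity at or below -80% and every replicate also at or below -80%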;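 also: 0% = DMSO wells and -100% = levofloxacin 16 µg/mL wells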
Starred values were filed as active, the others as inactive; u = inconclusive; x = not tested or not shown; ! = repeats disagree. This is a sample that favours compounds with a hit; in the whole collection about 2.4% have one here.

SMILES	Pf Dd2 growth	C diff HTS
O=C(Cc1ccccc1)N1CC(=O)N2[C@H](CO)[C@H](c3ccc(C#Cc4ccccc4)cc3)[C@H]2C1	-84*	-6
COCCNC(=O)C[C@@H]1CC[C@H](NC(=O)NC2CCCCC2)[C@@H](CO)O1	9	1
FC(F)(F)c1cccc(CN2[C@@H]3CNC[C@H]2C3c2ccc(-c3ccncc3)cc2)c1 (stereo partly drawn)	-25	6
Cc1ccc(S(=O)(=O)N(C)C[C@@H]2OCCCC[C@@H](C)Oc3ccc(NC(=O)Nc4ccccc4)cc3C(=O)N([C@@H](C)CO)C[C@H]2C)cc1	-67	0
Cc1noc(C)c1S(=O)(=O)N(C)C[C@H]1OCc2ccccc2-c2c(n(C)c3ccccc23)C(=O)N([C@H](C)CO)C[C@@H]1C	-35	3
C[C@@H]1CCCCO[C@H](CN(C)C(=O)NC2CCCCC2)[C@@H](C)CN([C@H](C)CO)C(=O)c2cc(NC(=O)Nc3ccc(C(F)(F)F)cc3)ccc2O1	-6	4
O=C(C1CCCCC1)N1CC(=O)N2[C@H](CO)[C@@H](c3ccc(C#CCc4ccccc4)cc3)[C@@H]2C1	-83*	-5
COc1ccc(S(=O)(=O)Nc2ccc3c(c2)CC(=O)N([C@@H](C)CO)C[C@@H](C)[C@@H](CN(C)S(=O)(=O)c2ccc(C)cc2)O3)cc1	-75	-6
COc1ccc2c3c(n(C)c2c1)[C@H](CO)NCC31CCN(CC2CCCC2)CC1	-86*	16
C[C@H]1CN([C@@H](C)CO)C(=O)c2cc(NC(=O)Cc3cn(C)c4ccccc34)ccc2O[C@@H]1CN(C)S(=O)(=O)c1ccccc1	-84*	4
COc1ccc(NC(=O)N(C)C[C@@H]2Oc3c(NC(=O)c4nc5ccccc5s4)cccc3C(=O)N([C@@H](C)CO)C[C@H]2C)cc1	-87*	-6
C[C@@H]1CCCCO[C@H](CN(C)Cc2ccccc2)[C@@H](C)CN([C@H](C)CO)C(=O)c2cc(NC(=O)Nc3ccc(F)cc3)ccc2O1	26	0
Cc1ccc(-c2ccc(C3[C@@H]4CN(Cc5cccc(F)c5)C[C@H]3N4)cc2)cc1 (stereo partly drawn)	-47	-94*
O=C(C[C@H]1C[C@@H]2c3cc(NC(=O)NC4CCCC4)ccc3O[C@@H]2[C@H](CO)O1)NCC1CC1	-3	-9
C[C@H]1CN([C@@H](C)CO)C(=O)c2cc(C#Cc3ccccc3F)cnc2O[C@@H]1CN(C)C(=O)c1ccc2c(c1)OCO2	-82*	0
C[C@H]1CN([C@@H](C)CO)C(=O)c2cc(NC(=O)Nc3ccc(C(F)(F)F)cc3)ccc2O[C@@H]1CN(C)Cc1ccc(C(=O)Nc2ccccc2N)cc1	-93*	x
C[C@H]1CN([C@@H](C)CO)C(=O)c2cccc(NC(=O)Nc3ccc(C(F)(F)F)cc3)c2O[C@H]1CN(C)Cc1ccc(Oc2ccccc2)cc1	2	81
C[C@@H]1CN([C@@H](C)CO)C(=O)c2cc(NC(=O)Cc3ccccc3)ccc2O[C@@H](C)CCCCO[C@@H]1CN(C)S(=O)(=O)c1ccc(F)cc1	-87*	2
COc1ccccc1C#Cc1ccc2c(c1)[C@H]1[C@H](CCN1S(=O)(=O)c1ccccc1)[C@@H](CO)N2	-17	-5
O=C(c1ccc(F)cc1)N1CC(=O)N2[C@H](CO)[C@@H](c3ccc(C#Cc4ccc(F)cc4)cc3)[C@H]2C1	-29	-1
COc1ccc(S(=O)(=O)N(C)C[C@@H]2Oc3cc(C#CC4CCCCC4)ccc3S(=O)(=O)N([C@H](C)CO)C[C@@H]2C)cc1	-76	x
Cc1noc(C)c1S(=O)(=O)N(C)C[C@@H]1OCCCC[C@@H](C)Oc2ccc(NC(=O)Nc3ccc(C(F)(F)F)cc3)cc2C(=O)N([C@H](C)CO)C[C@H]1C	-92*	31
Cc1ccc(S(=O)(=O)N(C)C[C@@H]2Oc3c(NC(=O)NC4CCCCC4)cccc3C(=O)N([C@H](C)CO)C[C@H]2C)cc1	-40	-12
O=C(C[C@H]1C[C@H]2c3cc(NC(=O)Cc4ccncc4)ccc3O[C@H]2[C@H](CO)O1)NCc1ccccc1	-89*	x
O=C(Nc1ccccc1F)N1CCCCN2[C@@H](CO)[C@@H](c3ccc(C#Cc4ccccc4)cc3)[C@@H]2C1	-89*	33
SMILES	Pf Dd2 growth	C diff HTS
C[C@@H]1CN([C@H](C)CO)S(=O)(=O)c2ccc(/C=C/c3ccccc3)cc2O[C@@H]1CN(C)Cc1cccnc1	-33	-8
COc1ccc2c3c(n(C)c2c1)[C@@H](CO)N(C(C)=O)CC31CN(C(=O)Nc2ccc(F)cc2)C1	-63	8
OC[C@H]1Nc2ccc(-c3cccc(F)c3)cc2[C@H]2[C@@H]1CCN2Cc1ccc(F)cc1	-73	2
Cc1ccc(CN2CC(=O)N3[C@@H](CO)[C@@H](c4ccc(Br)cc4)[C@@H]3C2)cc1	-42	-5
C[C@H](CO)N1C[C@H](C)[C@H](CN(C)Cc2ccc(C(=O)Nc3ccccc3N)cc2)Oc2c(NC(=O)C3CC3)cccc2C1=O	-16	-1
CO[C@@H]1CN(C)C(=O)c2ccc(NC(C)=O)cc2OC[C@@H](C)N(Cc2ccccc2F)C[C@H]1C	-43	x
C[C@H](CO)N1C[C@H](C)[C@H](CN(C)S(=O)(=O)c2ccc(F)cc2)OCCCC[C@H](C)Oc2ccc(NC(=O)Nc3cccc4ccccc34)cc2C1=O	-26	-5
CO[C@@H](CN(C)C(=O)c1cnccn1)[C@H](C)CN([C@H](C)CO)S(=O)(=O)c1ccc(F)cc1	32	x
C[C@H](CO)N1C[C@H](C)[C@@H](CN(C)Cc2ccc(C(=O)Nc3ccccc3N)cc2)Oc2ccc(NC(=O)Nc3ccc(F)cc3)cc2C1=O	u	7
CCC(=O)N[C@H]1C=C[C@H](CC(=O)NCC2CCCCC2)O[C@@H]1CO	-88*	x
O=S(=O)(c1cccc(F)c1)N1CC[C@@H]2[C@@H](CO)Nc3ccc(C#Cc4cccc(F)c4)cc3[C@@H]21	-20	3
COc1ccc2c3c(n(C)c2c1)[C@@H](CO)N(C(=O)CC1CC1)CC31CN(C(=O)C2CCC2)C1	-3	-4
COc1ccc2c3c(n(C)c2c1)[C@@H](CO)NCC31CCN(Cc2cc(F)ccc2F)CC1	-78	8
O=C(C1CCCC1)N1CC[C@@H]2[C@H]1c1cc(-c3cccc(F)c3)ccc1N[C@@H]2CO	-82*	60
CO[C@@H]1CN(C)C(=O)c2ccc(NC(=O)c3nc4ccccc4s3)cc2OC[C@H](C)N(Cc2cccnc2)C[C@@H]1C	-83*	-9
C[C@@H]1CN([C@H](C)CO)C(=O)Cc2cc(NC(=O)CCCCCC(=O)Nc3ccccc3N)ccc2O[C@H]1CN(C)Cc1ccc2c(c1)OCO2	-40	-5
C[C@H]1CCCCO[C@H](CN(C)C(=O)Nc2ccc(F)cc2)[C@@H](C)CN([C@@H](C)CO)C(=O)c2cc(NC(=O)Cc3ccccc3)ccc2O1	-75	-4
